High-throughput results deposited in PubChem by National Center for Advancing Translational Sciences (NCATS).
Only some compounds are listed: those with a hit (about 2.4% of all), similar ones and a draw of the others.
D2 PAM-1 = Beta-Arrestin HTS for Positive Allosteric Modulators of the Human D2 Dopamine Receptor: Potentiators; D(2) dopamine receptor (Homo sapiens), P14416; DiscoveRx D2 beta-arrestin cells, luminescence, 90 min; 100% = 57 uM dopamine signal; potentiation, % (test concentration not listed); actives 0.23% (n = 360,000); in the data active means potentiation above about 50%; inconclusive means mostly about 30% to 49%
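PathHunter beta-arrestin assay in DiscoveRx D2 cells. Compounds were added with an EC20 of dopamine (50 nM final) for 90 min at 37 deg C. Luminescence was read 1 h after detection reagent, with 57 uM dopamine as the EC100 control.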
D2 antagonist = HTS Assay for Allosteric Antagonists of the Human D2 Dopamine Receptor: Primary Screen for Antagonists | D(2) dopamine receptor (Homo sapiens), P14416 | HEK293 TREx D2 cells, calcium flux, dopamine EC80 | inhibition, % at 10 µM | actives 2% (n = 340,000) | AID 485344, 2010; in the data active means inhibition above about 30%; inactive means below that, where a call was filed; further: 0% is about no effect
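In this primary screen, negative modulation is detected by tracking calcium flux after an EC80 dopamine challenge in inducible HEK293 T-REx D2 cells preexposed to test compound for 180 s.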
D2 ag-1 = HTS Assay for Allosteric Agonists of the Human D2 Dopamine Receptor: Primary Screen for Agonists; HEK293 T-REx D2 cells, calcium flux agonist mode; activation, % at 2 µM; actives 0.53% (n = 340,000);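 active means activation over 3 SD above normal in the single-dose calcium agonist read, cut at about 30% in these data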; further: 0% is about no effect
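Agonism is scored from calcium flux in a force-coupled, inducible HEK293 cell line expressing D2, read kinetically for 180 s after compound addition against dopamine controls.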
D2 ag-2 = Beta-Arrestin HTS for Positive Allosteric Modulators of the Human D2 Dopamine Receptor: Agonists; DiscoveRx PathHunter D2 beta-arrestin, luminescence, 90 min; 100% = 57 uM dopamine signal; activation, % (test concentration not listed); actives 0.084% (n = 360,000); in the data active means activation above about 40%; inconclusive means between about 15% and that limit
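Agonist mode: compounds alone added to overnight-plated D2 PathHunter cells for 90 min at 37 C, with 57 uM final dopamine (EC100) defining full response. Beta-arrestin recruitment detected by chemiluminescent reagent, read after 1 h at ambient temperature.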
D2 PAM-2 = HTS Assay for Positive Allosteric Modulators of the Human D2 Dopamine Receptor: Primary Screen for Potentiators; AID 485347, 2010; actives 0.34% (n = 340,000); potentiation, % at 10 µM; D(2) dopamine receptor (Homo sapiens), P14416; HEK293 T-REx D2, calcium flux, EC20 dopamine potentiation;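 active means potentiation over 3 SD above the plate norm, cut at about 30% in these data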; further: 0% is about no effect
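Calcium flux readout, no-wash dye, 1 read/s. Inducible HEK293 Trex D2 line, overnight 30 C. Compound alone 180 s (agonist flags), then EC20 dopamine, another 180 s to score potentiation.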
D3 ag = qHTS of D3 Dopamine Receptor Agonist: D3 Dopamine Receptor B-arrestin Agonist Confirmatory Assay; DiscoveRx D3 beta-arrestin cells, luminescence, 90 min; AID 720506, 2013; actives 4% (n = 2,300); shares compounds with D2 ag-1; Potency, µM (series often up to 76.9 µM), without a hit: at the highest dose activation, hits mostly activators;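 further: potency means the concentration at half of the fitted maximal effect; 100% = dopamine control response; nearly all actives have a fitted effect of over 70% in size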
Target sequence (P35462 whole entry, looked up): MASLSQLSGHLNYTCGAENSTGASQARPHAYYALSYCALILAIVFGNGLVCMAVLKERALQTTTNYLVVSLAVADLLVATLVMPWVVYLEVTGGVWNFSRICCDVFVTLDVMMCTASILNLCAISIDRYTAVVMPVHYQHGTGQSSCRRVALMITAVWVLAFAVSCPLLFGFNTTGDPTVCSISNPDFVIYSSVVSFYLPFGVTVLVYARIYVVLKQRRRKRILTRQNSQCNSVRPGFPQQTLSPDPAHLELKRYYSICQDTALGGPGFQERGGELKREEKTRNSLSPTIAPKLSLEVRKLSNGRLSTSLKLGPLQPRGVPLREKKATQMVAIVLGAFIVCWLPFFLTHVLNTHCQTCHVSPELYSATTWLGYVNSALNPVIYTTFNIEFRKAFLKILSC
D2 ag-3 = qHTS of D3 Dopamine Receptor Agonist: D2 Dopamine Receptor B-arrestin Agonist Counterscreen | DiscoveRx PathHunter D2 beta-arrestin, luminescence, 90 min; response scale: percent relative to full dopamine signal | Potency, µM (series often up to 76.9 µM), for inactives: at the top dose activation, most hits filed as activators | actives 5.9% (n = 2,300) | shares compounds with D2 ag-1; further: potency means the concentration at half of the fitted maximal effect; % of control where 0% means no effect; nearly all actives have a fitted effect of over 70% in size
An asterisk follows results filed as active; u = inconclusive; x = no result shown. Unless noted, the call rests on the fitted dose curve; in most records, active means well fitted activation curve with a large enough effect; inconclusive means small, poorly fitted or top-dose-only effect; inactive means flat fitted curve, though single readings scatter.

SMILES	D2 PAM-1	D2 antagonist	D2 ag-1	D2 ag-2	D2 PAM-2	D3 ag	D2 ag-3
CC(C)N1CCN(Cc2ccccc2-c2ccco2)CC1CCO (centres undefined)	-1	-12	-2	-1	5	x	x
Cc1c(C(=O)N2CCN(c3ccccc3)CC2)oc2c(Cl)cccc12	-10	13	-1	1	7	-6%	-3%
CCn1cc([N+](=O)[O-])c(C(=O)Nc2ccn(Cc3ccccc3F)n2)n1	-2	4	0	-1	2	x	x
O=C(Nc1ccnn1C1CCN(CCCc2ccccc2)CC1)c1ccccc1Cl	13	88*	80*	u	-35	10%	u
COc1ccccc1C1(O)CCN(CC(=O)Nc2nc(-c3ccccc3)cs2)CC1	-14	-3	32*	2	-16	1%	20%
O=C(CSc1ncnc2c1nnn2-c1ccc(F)cc1)NCC1CCCO1 (centres undefined)	-7	1	0	-3	7	x	x
CC(=O)c1cccc(S(=O)(=O)N2CCN(CCOc3ccccc3)CC2)c1	-12	1	49*	3	-22	u	15%
CC1CCN(CCCNC(=O)c2cc(Sc3ccc(F)cc3)nc3ccccc23)CC1	x	x	-1	x	x	x	x
CCOC(=O)C(NC(=O)c1ccccc1Cl)(Nc1ccc(C(F)(F)F)cc1)C(F)(F)F (centres undefined)	-5	-9	29	-3	3	-7%	-2%
COc1cccc(C(=O)NCCN2CCN(c3ccccc3)CC2)c1	x	x	x	x	x	u	19%
COCCn1c(=O)[nH]c2cc(C(=O)NCCN3CCN(c4cccc(Cl)c4)CC3)ccc2c1=O	-23	87*	59*	15	-4	10%	u
O=C(COC(=O)c1ccccn1)NC(=O)c1ccccc1	-3	-11	-1	-7	8	-4%	-6%
CCCCOc1ccc(C2=NC(c3ccncc3)=Nc3ccc(OCC)cc3N2)cc1	x	x	-1	x	-1	x	x
COc1ccc(-c2nnc(SCC(=O)NCc3ccccc3)nc2-c2ccc(OC)c(OC)c2)cc1OC	x	x	0	x	14	x	x
C#CCn1c2ccccc2c2nc3ccccc3nc21	-1	-13	0	1	14	x	x
COC(=O)C1CCN(Cc2cc(=O)oc3cc(OC)ccc23)CC1	-1	0	56*	10	-13	u	u
O=C(NCc1ccco1)c1sc(=S)n2c1[nH]c(=O)c1ccccc12	-8	6	10	-4	4	-14%	-8%
O=C(NC1CCN(Cc2ccccc2)CC1)c1ccccc1Cl	-65	9	-1	-4	-19	x	x
CC(C)(C)c1ccccc1OCC(O)CN1CCN(c2ccccn2)CC1 (centres undefined)	0	62*	22	1	-16	u	27%
CCCn1c2ccccc2c2cnn(CC(=O)OC)c(=O)c21	-12	-9	41*	-3	3	1%	-1%
CCOC(=O)c1cnn(Cc2ccccc2)c1N	8	1	0	0	-1	x	x
Cc1csc(Sc2ccc([N+](=O)[O-])cc2C(=O)OCC(=O)NC2CCCC(C)C2C)n1 (centres undefined)	1	-14	-1	-1	14	x	x
Brc1ccc(Oc2ncc(CN3CCOCC3)s2)cc1	-26	7	0	-1	-3	x	x
COC(=O)C1CCN(Cc2ccc(OCCCN3CCN(c4ccc([N+](=O)[O-])cc4)CC3)cc2)CC1	-16	75*	54*	-3	-24	3%	29%
O=C(NCC1CCCO1)c1cccc(S(=O)(=O)Nc2ccccc2Cl)c1 (centres undefined)	-14	x	x	-2	x	x	x
SMILES	D2 PAM-1	D2 antagonist	D2 ag-1	D2 ag-2	D2 PAM-2	D3 ag	D2 ag-3
CC(=O)c1cc2c(O)c(O)ccc2o1	13	2	1	7	-7	u	8%
c1ccc(CCNCCOc2ccccc2)cc1	-7	48*	56*	14	-25	0%	11%
CN=c1scc(-c2ccco2)n1/N=C/c1ccc(O)c(O)c1	27	28	36*	49*	-9	u	35µM*
O=C(CCN1CCN(c2ccccc2)CC1)Nc1cccc(Br)c1	-8	75*	60*	-1	-22	21%	12%
CC(C)(C)c1ccc(O)c(N=Cc2cc(Br)ccc2O)c1	0	9	0	-1	3	x	x
Fc1cccc(CN2CCN(c3ncccn3)CC2)c1	55*	83*	77*	80*	-29	u	1.4µM*
CCOc1ccc(-n2c(SCc3nc(-c4ccc(C)cc4)no3)nnc2-c2ccncc2)cc1	-8	10	47*	-4	-21	-8%	-1%
COc1cc([C@H]2[C@@H]3CCCC[C@]3(O)CCN2CC(=O)Nc2ccc(C)cc2C)ccc1O	2	-4	29	0	-5	8%	-3%
Cc1nc2nc(C)c(CCC(=O)NCCCN3CCN(c4cccc(Cl)c4)CC3)c(C)n2n1	-16	73*	75*	u	-14	10%	u
O=C(O)Cn1cc(/C=N/NC(=O)c2cc3cc(Br)ccc3o2)c2ccccc21	-4	-22	0	2	-21	x	x
Cc1ccc(NC(=O)C2C3C=CC4(O3)C2C(=O)N(CCN2CCOCC2)C4C(=O)NC2CCCCC2)cc1C (centres undefined)	-5	1	0	-2	1	x	x
COC(=O)c1cc(NC(=O)CC2Oc3ccccc3NC2=O)cc(C(=O)OC)c1 (centres undefined)	2	2	26	-1	4	0%	0%
CCc1cc2c(N[C@@H](Cc3c[nH]c4ccccc34)C(=O)O)ncnc2s1	2	21	0	-2	8	x	x
COc1ccc(OC)c(NC(=O)CCN2CCN(c3ccccc3F)CC2)c1	1	-12	-1	u	18	x	x
